# Laboratory results published in PubChem BioAssay (Tox21).
# Inconclusive results are not listed. A call without a number means that no potency is given here. A number with no mark means an inactive call. Active and inactive are the calls of the source. Calls follow the shape of the dose curve; as a rule, active = well fitted inhibition curve with a large enough effect in the repeat runs; inconclusive = weak or mixed curves; inactive = no such curve, though single readings can be large or run the other way.
# Target: Cytochrome P450 2C9 (Homo sapiens) (UniProt P11712)
# Sequence (P11712 whole entry, looked up): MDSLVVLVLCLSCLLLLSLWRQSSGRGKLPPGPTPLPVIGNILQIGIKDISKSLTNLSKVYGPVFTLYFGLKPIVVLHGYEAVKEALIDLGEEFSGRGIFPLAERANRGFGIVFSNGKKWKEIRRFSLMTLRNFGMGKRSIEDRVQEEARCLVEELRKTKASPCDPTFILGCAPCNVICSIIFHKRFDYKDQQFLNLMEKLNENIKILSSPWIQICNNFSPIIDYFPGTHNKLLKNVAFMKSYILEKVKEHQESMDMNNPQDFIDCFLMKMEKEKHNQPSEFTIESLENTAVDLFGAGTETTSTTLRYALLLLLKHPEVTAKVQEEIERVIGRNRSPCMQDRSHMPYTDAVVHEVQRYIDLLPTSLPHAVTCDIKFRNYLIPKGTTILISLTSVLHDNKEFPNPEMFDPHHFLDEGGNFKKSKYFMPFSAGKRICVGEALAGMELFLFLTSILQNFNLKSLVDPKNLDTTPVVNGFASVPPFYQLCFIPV
# Assay: Cytochrome P450 Family 2 Subfamily C Member 9 (CYP2C9) small molecule antagonists: luciferase reporter qHTS assay (AID 1671198); also: nearly all actives have a fitted effect of over 50% in size
# Settings: P450-Glo CYP2C9 enzyme assay, luciferin luminescence; series mostly up to 115 µM
# Text: U.S. Tox21 Program National Center for Advancing Translational Sciences [NCATS] U.S. Environmental Protection Agency [EPA] National Institutes of Environmental Health Sciences [NIEHS] National Toxicology Program [NTP] U.S. Food and Drug Administration [FDA] Tox21 Assay Overview: Cytochrome P450 (CYP) enzymes are membrane-bound hemeproteins that play a key role in metabolism of drugs and xenobiotics. Evaluation of the effect of chemicals on CYP isozymes is useful to minimize the adverse drug reactions and toxicities in drug development process. Tox21 chemicals were tested for their effect on CYP enzyme activities by using P450-Glo (TM) screening systems (Promega Corporation, Madison, WI). These systems provide a luminescent method containing proluciferin substrates and are converted to luciferin products by CYP isozymes. The luciferin products formed are detected with a luciferin detection reagent, and the amount of light produced is proportional to CYP activity. P450-Glo (TM) CYP2C9 screening system (Catalog. No. V9790) was used to detect the compounds that interfere in CYP2C9 activity.
# Tox21 Assay Protocol Summary: Two ul of enzyme-substrate mix was dispensed into medium binding white/solid 1536-well plates (Greiner Bio-One North America Inc., Monroe, NC) using a BioRaptr Flying Reagent Dispenser (FRD, Beckman Coulter, Brea, CA). […] The assay plates were incubated at room temperature for 10 min. Then 2 ul of NADPH regeneration solution was added to each well of the assay plates using an FRD and incubated at 37C for 1 h. The reaction was stopped by adding 4 ul of detection reagent using an FRD and after 20 min incubation at room temperature the luminescence signal was measured using a ViewLux plate reader (Perkin Elmer, Shelton, CT). Data were expressed as relative luminescence units.
# Potency is read from the fitted curve at half-maximal effect.
Compound,Potency,"activity change, negative = inhibition"
CCC#N,inactive,–
Oc1c(Cl)cccc1Cl,inactive,–
CC1=C(C(=O)O)N2C(=O)[C@@H](N)[C@H]2SC1,–,5.86% [at 23.6 µM]
CNC(=O)Oc1ccc(N(C)C)c(C)c1,inactive,–
OC(Cn1cncn1)(c1ccc(F)cc1)c1ccccc1F (stereo not given),0.796 µM (active),–
CC(C)(C)C(=O)C(Oc1ccc(Cl)cc1)n1cncn1 (stereo not given),12.6 µM (active),–
O=[N+]([O-])c1ccc(CBr)cc1,inactive,–
COC(=O)C(C)Oc1ccc(Oc2ccc(Cl)cc2Cl)cc1 (stereo not given),31.7 µM (active),–
NC(=S)C(N)=S,79.6 µM (active),–
CC1(C)C(=O)NC(=O)NC1=O,inactive,–
CC1CN1P(=O)(N1CC1C)N1CC1C (stereo not given),inactive,–
CN1C(=S)CN=C(c2ccccc2)c2cc(Cl)ccc21,17.4 µM (active),–
CC(=O)Nc1cc([As](=O)(O)O)ccc1O,inactive,–
C[C@H]1CCC[C@H](O)CCCCCc2cc(O)cc(O)c2C(=O)O1,31.9 µM (active),–
Nc1cc(Cl)ccc1O,30.7 µM (active),–
OCCSCSCCO,inactive,–
Cc1ccccc1CO[C@@H]1C[C@@]2(C(C)C)CC[C@]1(C)O2,22.4 µM (active),–
CCOP(=S)(OCC)Oc1nc(Cl)n(C(C)C)n1,5.03 µM (active),–
C[N+](C)=CCl,inactive,–
CN(C)CCc1ccc(O)cc1,inactive,–

Compound,Potency,"activity change, negative = inhibition"
CC(CC(C#N)(c1ccccc1)c1ccccc1)N(C)C (stereo not given),inactive,–
Fc1ccc(C2(Cn3cncn3)OC2c2ccccc2Cl)cc1 (stereo not given),5.64 µM (active),–
Cc1ncsc1CCCl,inactive,–
CC1COC2(c3ccccc3Cl)c3cc(Cl)ccc3NC(=O)CN12 (stereo not given),27.5 µM (active),–
COc1ncc(F)c2nc(S(=O)(=O)Nc3c(F)cccc3F)nn12,22.6 µM (active),–
NC(=O)O,inactive,–
CCOP(=S)(OCC)Oc1cc(-c2ccccc2)on1,0.502 µM (active),–
CC(Cl)(Cl)[N+](=O)[O-],inactive,–
[O]=[Cd],inactive,–
C=CC1CC=CCC1 (stereo not given),inactive,–
N#CC(O)c1ccccc1 (stereo not given),inactive,–
CC(C)(C)OC(=O)c1ncn2c1[C@@H]1CCCN1C(=O)c1c(Br)cccc1-2,7.76 µM (active),–
OC(c1ccc(F)cc1)(c1cncnc1)c1ccccc1Cl (stereo not given),20 µM (active),–
CCOP(=S)(OCC)SCSP(=S)(OCC)OCC,0.796 µM (active),–
N#CC(Cl)(Cl)Cl,inactive,–
CC(C=O)Cc1ccc2c(c1)OCO2 (stereo not given),15.9 µM (active),–
CCS(=O)(=O)CCSP(=O)(OC)OC,inactive,–
CC(COc1ccc(Oc2ccccc2)cc1)Oc1ccccn1 (stereo not given),15.9 µM (active),–
N#CC(CCc1ccc(Cl)cc1)(Cn1cncn1)c1ccccc1 (stereo not given),2.24 µM (active),–
CN1CCN(C(=O)O[C@H]2c3nccnc3C(=O)N2c2ccc(Cl)cn2)CC1,inactive,–
